# Laboratory results from PubChem BioAssay (NCATS).
# Records with an inconclusive call do not appear. Where a call stands in place of a potency, no number is given. Calls of active or inactive are those of the source. Unless noted, calls come from the whole dose curve.
# What was measured:
# [1] = Primary qHTS for Huh7 cytotoxicity: counterscreen for inhibitors of MERS-S pseudotyped particle cell entry (AID 1479147); conditions: outcome: dose series up to 57.1 µM unless noted
# [2] = Primary qHTS for inhibitors of MERS-S pseudo-typed particle cell entry (AID 1479149); conditions: outcome: dose series up to 57.1 µM unless noted; note: nearly all actives have a fitted effect of over 60% in size; note: potency is the fitted concentration of half-maximal effect
# [3] = Primary qHTS for Vero E6 cytotoxicity: counterscreen for inhibitors of SARS-S pseudo-typed particle cell entry (AID 1479150); conditions: outcome: dose series up to 57.1 µM unless noted
# [4] = Cytotoxicity counterscreen for inhibitors of SARS-CoV-2 cell entry (AID 1645845); conditions: outcome: dose series up to 57.1 µM unless noted; note: nearly all actives have a fitted effect of over 50% in size
# Summary of the method: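 ATP-content luminescence (ATPLite 1step, 15 min RT) read after 48 h compound exposure of Expi293F cells stably expressing human ACE2; normalized to cells-only wells and media-only wells.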
# [5] = Primary qHTS to identify inhibitors of SARS-CoV-2 cell entry (AID 1645846); conditions: SARS-CoV-2 pseudovirus cell entry assay, luminescence; activity change, negative = inhibition: at 57.1 µM (top of the series) unless noted; note: nearly all actives have a fitted effect of over 45% in size; note: potency is the fitted concentration of half-maximal effect
# Summary of the method: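 HEK293 cells stably expressing human ACE2, pre-treated 1 h with compound, then infected with MLV particles pseudotyped with Wuhan-Hu-1 spike (C-terminal 19-aa truncation). Luciferase luminescence after 48 h at 37 °C, normalised to spike PP and bald PP.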
# [6] = molecular target: Glutathione peroxidase 1 (Homo sapiens) (UniProt P07203); test: Primary qHTS Assay for Inhibitors of Recombinant Selenoprotein Glutathione Peroxidase 1 (GPX1) (AID 1845191; active = well fitted inhibition curve with a large enough effect; note: nearly all actives have a fitted effect of over 65% in size)
# Summary of the method: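 NADPH consumption tracked by fluorescence at 340/450 nm between t=0 and t=15 min, room temperature. Final mix: 10 nM GPX1, 100 nM glutathione reductase, 1 mM GSH, 0.5 mM NADPH, 0.5 mM cumene hydroperoxide, 0.01% BSA; 30 min compound–enzyme preincubation.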
# [7] = molecular target: Phospholipid hydroperoxide glutathione peroxidase GPX4 (Homo sapiens) (UniProt P36969); test: Primary qHTS Assay for Inhibitors of Recombinant Selenoprotein Glutathione Peroxidase 4 (GPX4) (AID 1845192; active = well fitted inhibition curve with a large enough effect; note: nearly all actives have a fitted effect of over 65% in size)
# Summary of the method: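 NADPH consumption followed by fluorescence at 340/450 nm, t=0 and after 15 min at room temperature. Reaction started with cumene hydroperoxide (0.5 mM final) after 30 min compound–GPX4 preincubation; final 200 nM GPX4, 100 nM GR, 1 mM GSH, 0.5 mM NADPH.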
# Glutathione peroxidase 1 (Homo sapiens), sequence (P07203 whole entry, looked up): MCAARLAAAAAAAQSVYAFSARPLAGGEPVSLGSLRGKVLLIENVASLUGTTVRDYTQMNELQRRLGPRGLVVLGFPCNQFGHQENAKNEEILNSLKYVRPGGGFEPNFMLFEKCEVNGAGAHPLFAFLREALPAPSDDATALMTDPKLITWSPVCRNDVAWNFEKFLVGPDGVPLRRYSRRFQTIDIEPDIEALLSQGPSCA
# Phospholipid hydroperoxide glutathione peroxidase GPX4 (Homo sapiens), sequence (P36969 whole entry, looked up): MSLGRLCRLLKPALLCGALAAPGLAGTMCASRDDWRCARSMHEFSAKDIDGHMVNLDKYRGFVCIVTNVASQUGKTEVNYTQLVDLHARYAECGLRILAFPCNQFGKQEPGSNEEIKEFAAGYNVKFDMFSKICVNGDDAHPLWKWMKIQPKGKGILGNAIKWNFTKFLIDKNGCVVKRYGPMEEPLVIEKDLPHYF
compound,measurement,setting,value
CC(C)(S)[C@H](N)C(=O)O,outcome,[1],inactive [at 5.34 µM]
same,outcome,[2],inactive [at 5.34 µM]
same,"activity change, negative = cytotoxicity",[3],0.739% [at 5.34 µM] (inactive)
same,outcome,[4],inactive [at 5.25 µM]
same,"activity change, negative = inhibition",[5],-28.5% [at 5.25 µM]
Oc1cc(O)cc(O)c1,Potency,[1],inactive
same,Potency,[2],inactive
same,Potency,[3],inactive
same,Potency,[4],inactive
same,"activity change, negative = inhibition",[5],-21.2%
Cc1ccc(S(=O)(=O)O)cc1,Potency,[1],inactive
same,Potency,[2],inactive
same,Potency,[3],inactive
same,Potency,[4],inactive
same,"activity change, negative = inhibition",[5],-13.7%
N=c1ccn2c(n1)O[C@@H]1[C@@H](O)[C@H](CO)O[C@@H]12,Potency,[1],inactive
same,Potency,[2],8.91 µM (active)
same,Potency,[3],inactive
same,Potency,[4],inactive
same,Potency,[5],2.51 µM (active)
CCC(=O)OC1(C(=O)CCl)C(C)CC2C3CC(F)C4=CC(=O)C=CC4(C)C3(F)C(O)CC21C (stereo not drawn),Potency,[1],inactive
same,Potency,[2],inactive
same,Potency,[3],inactive
same,Potency,[4],inactive
same,"activity change, negative = inhibition",[5],-5.75%
CC[C@H](C)C1NC(=O)[C@H](Cc2ccc(O)cc2)NC(=O)[C@@H](N)CSSC[C@@H](C(=O)N2CCC[C@H]2C(=O)N[C@@H](CC(C)C)C(=O)NCC(N)=O)NC(=O)[C@H](CC(N)=O)NC(=O)[C@H](CCC(N)=O)NC1=O (stereo partly drawn),Potency,[1],inactive
same,Potency,[2],inactive
same,Potency,[3],inactive
same,Potency,[4],inactive
same,"activity change, negative = inhibition",[5],-27.2%
CC(C)N[C@@H]1CCn2c(=O)[nH]c3cccc(c32)[C@H]1O,Potency,[1],inactive
same,Potency,[2],inactive
same,Potency,[3],inactive
same,Potency,[4],inactive
same,Potency,[5],inactive
same,Potency,[6],inactive
CCCCCCCCCCCCNCCNCCNCC(=O)O,Potency,[1],inactive
same,Potency,[2],inactive
same,Potency,[3],inactive
same,Potency,[4],inactive
same,"activity change, negative = inhibition",[5],-24.3% [at 27.1 µM]
same,Potency,[6],inactive
same,Potency,[7],inactive
CC(=O)OCC1=C(C(=O)O)N2C(=O)[C@@H](NC(=O)[C@H](N)c3ccccc3)[C@H]2SC1,Potency,[1],inactive
same,Potency,[2],inactive
same,Potency,[3],inactive
same,Potency,[4],inactive
same,"activity change, negative = inhibition",[5],-7.18%
